We go through seven compounds from PubChem BioAssay (NCI).

Holding throughout (assay): NCI-60 one-dose screen, 48 h (100 = growth as untreated, 0 = no growth, -100 = all killed)
One experiment concerns HCT-15 colon. As to conditions: 10 µM unless noted.
The next experiment relates to HT29 colon. As to conditions: 10 µM unless noted.
The test system of a further experiment is SNB-75 CNS. The following applies: 10 µM unless noted.
The subject of the next experiment is SNB-19 CNS. As to conditions: 10 µM unless noted.
Another experiment has as its system U251 CNS. The following applies: 10 µM unless noted.
In a further experiment the test system is PC-3 prostate. The following applies: 10 µM unless noted.
The next experiment has as its system SK-MEL-5 melanoma. As to conditions: 10 µM unless noted.
A further experiment relates to UACC-62 melanoma. The following applies: 10 µM unless noted.
Another experiment concerns LOX IMVI melanoma. The following applies: 10 µM unless noted.
For a further experiment, the system named is SK-MEL-28 melanoma. The following applies: 10 µM unless noted.
A further experiment deals with SK-MEL-2 melanoma. The following applies: 10 µM unless noted.
In the next experiment the test system is EKVX NSCLC. The following applies: 10 µM unless noted.
A further experiment concerns SN12C renal. As to conditions: 10 µM unless noted.
The next experiment concerns UO-31 renal. The following applies: 10 µM unless noted.
For another experiment, the system named is TK-10 renal. As to conditions: 10 µM unless noted.
The subject of a further experiment is ACHN renal. As to conditions: 10 µM unless noted.
In a further experiment the test system is CAKI-1 renal. The following applies: 10 µM.
For a further experiment, the system named is A498 renal. The following applies: 10 µM unless noted.
The next experiment has as its system CCRF-CEM leukemia. As to conditions: 10 µM unless noted.
In the next experiment the test system is MOLT-4 leukemia. The following applies: 10 µM unless noted.

Structures are written as SMILES. About 83,000 compounds went through this panel and 20% of them were active in at least one assay; those are over-represented in the sample as a whole.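 Growth was measured after 48 h exposure to one concentration of compound in 96-well plates. Values under 10 count as active.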 Unmarked numbers belong to inactive results. Activity calls are given as the source filed them.

For the compound `COc1ccc(/C=N/Nc2nc(Nc3ccccc3)nc(Nc3ccc(S(N)(=O)=O)cc3)n2)cc1`, the growth was 68.2% in the experiment with HCT-15 colon; 55.3% in the experiment with HT29 colon; 81.9% in the experiment on SNB-75 CNS; 86.3% in the experiment on SNB-19 CNS; 66.8% in the experiment on U251 CNS; 75.8% with PC-3 prostate. The growth in the experiment with SK-MEL-5 melanoma is 74.6%; in the experiment on UACC-62 melanoma, 87%; in the experiment on LOX IMVI melanoma it was 52.5%; in the experiment with SK-MEL-28 melanoma, 78.5%; with SK-MEL-2 melanoma, 68.9%; in the experiment with EKVX NSCLC it was 88.5%. The growth is 80.2% with SN12C renal; 77.9% with UO-31 renal; 107% with TK-10 renal; 75.2% in the experiment with ACHN renal; 76% with CAKI-1 renal; 61.7% in the experiment on A498 renal. The growth is 45.9% in the experiment with CCRF-CEM leukemia and 44.5% with MOLT-4 leukemia.

For the compound `O=C(CSc1nnc(-c2ccc(Cl)cc2)n1-c1ccccc1)Nc1ccc(F)cc1`, the growth in the experiment with HCT-15 colon was 94.6%; in the experiment on HT29 colon, 87%; in the experiment with SNB-75 CNS, 117%; in the experiment on SNB-19 CNS, 59.7%; in the experiment on U251 CNS, 6.66% (active); in the experiment with PC-3 prostate, 99.9%. Moreover, the growth is 96.4% with SK-MEL-5 melanoma; 82.4% in the experiment with UACC-62 melanoma; 49.2% in the experiment on LOX IMVI melanoma; 95.8% in the experiment on SK-MEL-28 melanoma; 111% with SK-MEL-2 melanoma; 90.6% with EKVX NSCLC. The growth with SN12C renal was 62.6%; in the experiment with UO-31 renal, 97.5%; in the experiment with TK-10 renal, 88.7%; in the experiment with ACHN renal, 24.7%; in the experiment on CAKI-1 renal, 70.9%; in the experiment with A498 renal it was 69.8%. The values for the growth in the experiment with CCRF-CEM leukemia and in the experiment on MOLT-4 leukemia were 91.8% and 103%, respectively.

Consider `O=C(NNc1nc2cc(F)c(F)cc2n2cccc12)c1ncccn1`, for which the growth with HCT-15 colon is 28.8%; in the experiment with HT29 colon, 34.3%; with SNB-75 CNS, -1.51% (active); with SNB-19 CNS it was 25.8%; in the experiment with U251 CNS, 18.3%; in the experiment with PC-3 prostate, 32.4%. Also, the growth with SK-MEL-5 melanoma is -70.7% (active); in the experiment with UACC-62 melanoma, 18.3%; with LOX IMVI melanoma, 16.1%; in the experiment on SK-MEL-28 melanoma, 25.7%; in the experiment with SK-MEL-2 melanoma, 34.5%; in the experiment with EKVX NSCLC it was 17.3%. Also, the growth was 23.9% in the experiment on SN12C renal; 17.7% in the experiment with UO-31 renal; 48.6% in the experiment with TK-10 renal; 12.7% in the experiment on ACHN renal; 18.2% with CAKI-1 renal; 17.7% in the experiment on A498 renal. Besides, the values for the growth with CCRF-CEM leukemia and in the experiment on MOLT-4 leukemia were 12.7% and 16.6%, respectively.

On to `O=C(NNc1nc2cc(F)cc(F)c2n2cccc12)c1ccncn1`, for which the growth with HCT-15 colon was 25.3%; in the experiment with HT29 colon, 23.8%; in the experiment with SNB-75 CNS, 19.3%; in the experiment with SNB-19 CNS it was 21.9%; in the experiment with U251 CNS, 9.14% (active); in the experiment with PC-3 prostate, 33.6%. Further, the growth with SK-MEL-5 melanoma is -4.3% (active); with UACC-62 melanoma, 3.64% (active); in the experiment on LOX IMVI melanoma, 6.37% (active); in the experiment on SK-MEL-28 melanoma, 22.9%; in the experiment on SK-MEL-2 melanoma it was 22%; in the experiment with EKVX NSCLC, 7.66% (active). For the same compound, the growth is 19.6% in the experiment with SN12C renal; 17.3% in the experiment on UO-31 renal; 10% in the experiment with TK-10 renal; 11.6% with ACHN renal; 16.5% with CAKI-1 renal; 22.2% with A498 renal. For the same compound, the growth is 5.12% (active) in the experiment with CCRF-CEM leukemia and 4.2% (active) with MOLT-4 leukemia.

As for `CCN(CC)c1ccc2cc(C(=O)NCCOCCOCCOCCn3cc(CCC(=O)Nc4ccc(C(=O)c5ccc(NC(=O)OC(C)(C)C)cc5)cc4)nn3)c(=O)oc2c1`, the growth with HCT-15 colon is 72.7%; in the experiment with HT29 colon, 77.9%; in the experiment with SNB-75 CNS, 94.6%; with SNB-19 CNS, 75.7%; in the experiment on U251 CNS, 69.8%; with PC-3 prostate, 39.4%. Also, the growth in the experiment on SK-MEL-5 melanoma is -17.2% (active); with UACC-62 melanoma, 32.1%; with LOX IMVI melanoma, 26.7%; with SK-MEL-28 melanoma, 82.6%; in the experiment with SK-MEL-2 melanoma it was 67.6%; in the experiment on EKVX NSCLC, 73.5%. The growth in the experiment on SN12C renal was 68.7%; in the experiment with UO-31 renal it was 62.5%; in the experiment with TK-10 renal, 95.6%; in the experiment on ACHN renal, 84.1%; in the experiment on CAKI-1 renal it was 25.7%; with A498 renal it was 84.8%. For the same compound, the results for the growth in the experiment on CCRF-CEM leukemia and in the experiment with MOLT-4 leukemia were 19% and 21.4%, respectively.

On to `CC(C)C(=O)Nc1ccc(-c2nc(-c3cccc(O)c3)c(-c3ccnc(Br)c3)[nH]2)cc1`, for which the growth with HCT-15 colon is 65.6%; in the experiment with HT29 colon, 41%; in the experiment with SNB-75 CNS, 4.68% (active); in the experiment on SNB-19 CNS, 47%; in the experiment on U251 CNS, 42.5%; in the experiment on PC-3 prostate it was 29.7%. Further, the growth in the experiment with SK-MEL-5 melanoma is 42.7%; in the experiment with UACC-62 melanoma it was 31.8%; with LOX IMVI melanoma, 38.4%; in the experiment with SK-MEL-28 melanoma, 50.3%; in the experiment with SK-MEL-2 melanoma, 44.1%; in the experiment on EKVX NSCLC, 80.6%. The growth in the experiment with SN12C renal was 63.5%; with UO-31 renal, 24%; with TK-10 renal, 81.1%; in the experiment with ACHN renal, 64.2%; in the experiment with CAKI-1 renal, 45.1%; in the experiment with A498 renal, 37.4%. For the same compound, the growth is 17.3% in the experiment with CCRF-CEM leukemia and 9.54% (active) with MOLT-4 leukemia.

On to `CCN(CC)Cc1c(-c2cccc(OC(F)(F)F)c2)[nH]c2ccc(N3CCCC3)cc2c1=O`, for which the growth is 90.1% in the experiment with HCT-15 colon; 104% in the experiment on HT29 colon; 88.1% in the experiment on SNB-75 CNS; 90.6% in the experiment on SNB-19 CNS; 99.6% in the experiment on U251 CNS; 90.5% with PC-3 prostate. Further, the growth is 98.3% with SK-MEL-5 melanoma; 82.7% in the experiment with UACC-62 melanoma; 90.9% with LOX IMVI melanoma; 92.2% with SK-MEL-28 melanoma; 106% in the experiment with SK-MEL-2 melanoma; 90.6% in the experiment with EKVX NSCLC. For the same compound, the growth in the experiment with SN12C renal was 93.3%; in the experiment with UO-31 renal, 77.7%; in the experiment on TK-10 renal it was 124%; in the experiment with ACHN renal, 98.4%; with CAKI-1 renal, 77.3%; with A498 renal, 104%. Also, the growth with CCRF-CEM leukemia is 98.4%; in the experiment on MOLT-4 leukemia it was 69.4%.
